Our source for the growth values is PubChem BioAssay (NCI).

This is part of a sample that, as a whole, favours compounds with a hit. Of some 83,000 tested, about 20% had one in any assay.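 In brief: 96-well plates, 48 h treatment, single concentration, percent growth endpoint.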 Unmarked numbers belong to inactive results. Activity calls are given as the source filed them. The calls were made as follows: active = growth percent below 10; inactive = the rest.

Test systems include NCI-H23 lung; NCI-H226 lung; NCI-H322M lung; HOP-62 NSCLC; NCI-H460 lung; NCI-H522 lung; A549/ATCC NSCLC; 786-0 renal; COLO 205 colon; DU-145 prostate; K-562 leukemia; MALME-3M melanoma; MDA-MB-231 breast; RXF 393 renal; SF-268 CNS; SF-295 CNS; SF-539 CNS; UACC-257 melanoma; M14 melanoma.
Holding throughout (assay): NCI-60 one-dose screen, 48 h (100 = growth as untreated, 0 = no growth, -100 = all killed)
What all share (settings): 10 µM unless noted

As to `Nc1c(C(=O)Nc2cccc(Cl)c2)sc2nc3c(cc12)C(=O)CCC3`, the growth was 38% with NCI-H23 lung; 57.9% with NCI-H226 lung; 71.8% with NCI-H322M lung; 47% with HOP-62 NSCLC; 10.3% with NCI-H460 lung; 14.6% with NCI-H522 lung. Moreover, the growth was 28.2% with A549/ATCC NSCLC; 47.7% in the test with 786-0 renal; 10.2% in the test on COLO 205 colon; 11.6% in the test with DU-145 prostate; 22.8% in the test with K-562 leukemia; 49.7% with MALME-3M melanoma. In addition, the growth with MDA-MB-231 breast is 43.9%; with RXF 393 renal, 25.9%; in the test on SF-268 CNS it was 63.1%; in the test with SF-295 CNS it was -20.2% (active); with SF-539 CNS it was 27.3%; in the test on UACC-257 melanoma it was 68.9%. Further, in the test with M14 melanoma, the growth is 26.9%.
With `CCOc1cc(/C=N\NC(=O)C[N+](C)(C)C)ccc1O`, the growth in the test with NCI-H23 lung is 104%; in the test with NCI-H226 lung, 97.5%; in the test with NCI-H322M lung it was 123%; in the test with HOP-62 NSCLC it was 115%; in the test with NCI-H460 lung, 114%; with NCI-H522 lung, 104%. For the same molecule, the growth in the test with A549/ATCC NSCLC is 105%; in the test on 786-0 renal it was 113%; in the test on COLO 205 colon, 119%; in the test on DU-145 prostate, 116%; in the test on K-562 leukemia, 73.4%; in the test on MALME-3M melanoma it was 115%. Besides, the growth with MDA-MB-231 breast was 127%; in the test with RXF 393 renal, 120%; with SF-268 CNS, 109%; in the test with SF-295 CNS, 111%; in the test on SF-539 CNS, 120%; with UACC-257 melanoma, 112%. The growth in the test on M14 melanoma is 118%.
For `CS(=O)(=O)c1ccc(Cl)c([N+](=O)[O-])c1`, the growth is 103% in the test on NCI-H23 lung; 107% in the test with NCI-H226 lung; 149% with NCI-H322M lung; 105% in the test with HOP-62 NSCLC; 86.9% in the test on NCI-H460 lung; 95.8% with NCI-H522 lung. For the same molecule, the growth in the test on A549/ATCC NSCLC is 119%; in the test with 786-0 renal, 98.3%; with COLO 205 colon it was 111%; in the test with DU-145 prostate, 33.9%; in the test on K-562 leukemia, 1.69% (active); with MALME-3M melanoma it was 132%. Besides, the growth with MDA-MB-231 breast was 109%; in the test with RXF 393 renal, 113%; in the test on SF-268 CNS, 81.5%; in the test on SF-295 CNS, 102%; in the test on SF-539 CNS it was 102%; with UACC-257 melanoma it was 116%. For the same molecule, the growth in the test on M14 melanoma is 108%.
On to `CC(=O)NC1C(O[C@H]2C[C@H]3[C@@H]4CC=C5C[C@@H](O)CC[C@]5(C)[C@H]4CC[C@]3(C)[C@H]2[C@H](C)C(=O)CCC(C)C)OCC(O)C1O` (some centres not stated), for which the growth is 65.9% in the test with NCI-H23 lung; 60.6% with NCI-H226 lung; 81.3% in the test on NCI-H322M lung; 52% with HOP-62 NSCLC; 22.9% in the test with NCI-H460 lung; 66.7% in the test on NCI-H522 lung. Besides, the growth is 53.1% with A549/ATCC NSCLC; 1.28% (active) in the test on 786-0 renal; 30.1% with COLO 205 colon; 57.7% in the test with DU-145 prostate; 0.56% (active) with K-562 leukemia; 34.7% in the test on MALME-3M melanoma. In addition, the growth in the test with MDA-MB-231 breast was 59.9%; in the test with RXF 393 renal, -43.2% (active); in the test with SF-268 CNS, 31%; in the test on SF-295 CNS, -53.2% (active); in the test on SF-539 CNS, -26.2% (active); in the test on UACC-257 melanoma, -15.5% (active). In addition, the growth with M14 melanoma is -22.2% (active).
As to `C[C@@H]1N=C(c2ccc3ccccc3c2)Nc2nc3ccccn3c2C1=O`, the growth with NCI-H23 lung was 46.1%; in the test on NCI-H226 lung it was 64.5%; with NCI-H322M lung, 73.2%; with HOP-62 NSCLC, 36.7%; with NCI-H460 lung, 15.2%; with NCI-H522 lung, 29.4%. Besides, the growth in the test on A549/ATCC NSCLC is 39.5%; in the test on 786-0 renal, 69.3%; in the test on COLO 205 colon it was 22.8%; with DU-145 prostate, 73.3%; with K-562 leukemia, 27.6%; in the test with MALME-3M melanoma it was 42.3%. The growth in the test with MDA-MB-231 breast was 52.5%; with RXF 393 renal it was 49.9%; in the test on SF-268 CNS, 58%; in the test on SF-295 CNS it was 14.9%; in the test on SF-539 CNS, 37.2%; in the test with UACC-257 melanoma it was 40.9%. Moreover, in the test on M14 melanoma, the growth was 19.8%.
Consider `COc1ccc(C(=O)C(CN(C)C)c2ccc(OC)cc2)cc1` (configuration not stated), for which the growth is 89.8% in the test with NCI-H23 lung; 84.2% in the test with NCI-H226 lung; 93.2% in the test on NCI-H322M lung; 96% with HOP-62 NSCLC; 86.3% with NCI-H460 lung; -27.1% (active) in the test with NCI-H522 lung. For the same molecule, the growth with A549/ATCC NSCLC is 86.3%; in the test on 786-0 renal, 28.6%; in the test on COLO 205 colon it was 57.4%; with DU-145 prostate, 7.55% (active); with K-562 leukemia it was 16.3%; in the test with MALME-3M melanoma, 84.9%. The growth in the test with MDA-MB-231 breast is 59.4%; in the test with RXF 393 renal it was 55.8%; in the test with SF-268 CNS it was 60.2%; in the test on SF-295 CNS it was 101%; in the test on SF-539 CNS, 78.8%; with UACC-257 melanoma, 45.3%. The growth in the test with M14 melanoma is 60.6%.
For the molecule `CCOC(=O)C1C(=O)C=C(c2ccccc2)CC1c1sc(N(C)Cc2ccccc2)nc1Cl` (configuration not stated), the growth in the test with NCI-H23 lung is 89.1%; in the test with NCI-H226 lung it was 85.8%; with NCI-H322M lung, 91.2%; with HOP-62 NSCLC, 85.6%; in the test on NCI-H460 lung, 93.3%; in the test with NCI-H522 lung, 73.5%. Also, the growth in the test on A549/ATCC NSCLC was 83.8%; in the test on 786-0 renal, 93.2%; with COLO 205 colon, 100%; in the test with DU-145 prostate, 107%; in the test with K-562 leukemia it was 73%; in the test on MALME-3M melanoma, 120%. Moreover, the growth is 82.9% in the test on MDA-MB-231 breast; 91.7% in the test on RXF 393 renal; 89.6% with SF-268 CNS; 94.4% in the test on SF-295 CNS; 105% in the test with SF-539 CNS; 90.3% in the test with UACC-257 melanoma. Besides, the growth in the test on M14 melanoma was 94.7%.
Turning to `CC(C)c1ccc2c(c1)CCC1C2CCCC1(C)NCc1ccccc1` (configuration not stated), the growth in the test on NCI-H23 lung was 73%; with NCI-H226 lung it was 103%; with NCI-H322M lung, 32.6%; with HOP-62 NSCLC, 91%; in the test with NCI-H460 lung, 71.3%; with NCI-H522 lung, 9.67% (active). For the same molecule, the growth in the test on A549/ATCC NSCLC is 83.7%; in the test with 786-0 renal it was 64.7%; with COLO 205 colon it was -35.8% (active); in the test on DU-145 prostate, 75%; with K-562 leukemia it was 11.1%; in the test with MALME-3M melanoma it was -32.3% (active). Besides, the growth was 39.8% with MDA-MB-231 breast; 51.7% in the test on RXF 393 renal; 79.2% in the test with SF-268 CNS; 96.7% with SF-295 CNS; 90% in the test on SF-539 CNS; -31.2% (active) with UACC-257 melanoma. In the test with M14 melanoma, the growth is -84.9% (active).
